Assay outcomes as filed in PubChem BioAssay.
Most compounds without a hit are left out; they make up all but 2.4% or so of the library.
NSD2 inh – inhibitors of human histone methyltransferase NSD2 | NSD2 peptide methylation, AlphaScreen, 120 min | 310,000 compounds, 0.54% hits | inhibition, % at 12.5 µM | O96028 | AID 743445
Target sequence (O96028 whole entry, looked up): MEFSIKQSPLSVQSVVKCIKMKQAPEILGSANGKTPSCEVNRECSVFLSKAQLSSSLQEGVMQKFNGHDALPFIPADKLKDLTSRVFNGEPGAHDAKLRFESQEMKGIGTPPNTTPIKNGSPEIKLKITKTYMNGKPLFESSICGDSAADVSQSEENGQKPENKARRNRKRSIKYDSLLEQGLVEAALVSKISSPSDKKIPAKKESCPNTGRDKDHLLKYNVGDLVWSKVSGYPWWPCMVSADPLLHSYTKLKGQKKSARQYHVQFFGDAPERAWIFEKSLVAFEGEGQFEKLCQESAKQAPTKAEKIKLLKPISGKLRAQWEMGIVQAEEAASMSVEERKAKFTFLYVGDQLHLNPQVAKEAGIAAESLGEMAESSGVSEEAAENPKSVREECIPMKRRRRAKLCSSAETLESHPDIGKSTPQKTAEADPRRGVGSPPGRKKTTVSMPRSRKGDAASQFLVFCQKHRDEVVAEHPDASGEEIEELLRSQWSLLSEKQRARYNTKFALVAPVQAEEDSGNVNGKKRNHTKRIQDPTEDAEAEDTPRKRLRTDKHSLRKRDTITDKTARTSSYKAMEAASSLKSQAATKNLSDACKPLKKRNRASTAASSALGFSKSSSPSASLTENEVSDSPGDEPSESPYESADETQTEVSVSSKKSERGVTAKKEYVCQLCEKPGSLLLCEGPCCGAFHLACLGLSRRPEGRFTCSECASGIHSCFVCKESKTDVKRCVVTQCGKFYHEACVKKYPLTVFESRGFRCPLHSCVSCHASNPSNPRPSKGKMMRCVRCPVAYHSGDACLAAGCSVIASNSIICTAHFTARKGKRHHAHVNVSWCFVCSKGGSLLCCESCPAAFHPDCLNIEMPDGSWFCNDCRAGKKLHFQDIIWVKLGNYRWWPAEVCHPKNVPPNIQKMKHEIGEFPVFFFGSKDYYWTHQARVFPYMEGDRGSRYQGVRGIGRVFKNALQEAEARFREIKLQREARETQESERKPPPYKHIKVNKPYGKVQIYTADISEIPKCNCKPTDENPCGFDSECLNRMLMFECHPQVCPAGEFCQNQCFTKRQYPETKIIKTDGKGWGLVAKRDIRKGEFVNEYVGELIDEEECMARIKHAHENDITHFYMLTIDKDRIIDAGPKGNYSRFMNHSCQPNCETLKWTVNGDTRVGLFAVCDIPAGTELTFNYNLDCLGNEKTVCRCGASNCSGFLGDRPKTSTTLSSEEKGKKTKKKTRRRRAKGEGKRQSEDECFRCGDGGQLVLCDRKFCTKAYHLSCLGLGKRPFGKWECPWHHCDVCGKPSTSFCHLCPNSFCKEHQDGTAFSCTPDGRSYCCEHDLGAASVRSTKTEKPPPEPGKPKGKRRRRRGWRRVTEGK
Wnt bcat act – activators of Wnt/beta-catenin signaling; Wnt/beta-catenin reporter cell assay, activator, plate reader; activation, % at 9.35 µM; 300,000 compounds, 1.2% hits; in the data active means activation above about 30%, passing the limit was not always enough;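 further: 0% = neutral control wells and 100% = positive control wells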
MITF act – activators of MITF-driven TRPM1 promoter activity in SK-MEL-5 cells; 300,000 compounds, 0.75% hits; activation, % at 12.5 µM; SK-MEL-5 TRPM1-promoter luciferase, 24 h; % of positive control, neutral wells = 0; AID 588334;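 active means mean activation of at least 80% with every replicate also reaching 80%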;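 further: 0% = neutral control wells and 100% = parthenolide positive control wells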
DYRK1A inh – Dyrk1A (rat) kinase inhibition; Q63470; ADP-Glo luminescence, NFATc1 peptide; inhibition, % at 12.5 µM; 310,000 compounds, 0.43% hits;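 further: plate controls were vehicle with enzyme for no effect and no enzyme for full effect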
miR122 inh – inhibitors of miR-122 in Huh7 cells. activation (reporter increase), % at 12.5 µM. 340,000 compounds, 0.3% hits. Huh7 miR-122 Renilla luciferase sensor, 48 h; neutral wells = 0, positive control = 100. AID 602342;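 active means mean replicate activation score at least 90 and every replicate individually at or above 90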;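 further: higher luciferase means less miR-122 activity so hits act as miR-122 inhibitors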
GSIS activator – primary screen for activators of insulin secretion dependent on glucose, INS-1E cells, GLuc reporter luminescence. INS-1E GLuc reporter insulin secretion, 2-3 h. 370,000 compounds, 0.61% hits. activation, % at 16.6 µM;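 active means lowest replicate activation of at least 40%, so every replicate reaches that level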;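 further: 0% = median of neutral control wells and 100% = median of IBMX positive control wells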
The depositor's hits bear a star; [ ] = remark or other dose. Unless noted, no stated cut-off is given here; in the data, active means inhibition above about 50%; inactive means the rest.

For O=C(c1ccccc1)c1ccc2nc(-c3ccc(NC(=O)c4ccccc4F)cc3)[nH]c2c1 the results were NSD2 inh -1.5, MITF act -8.0, DYRK1A inh 2.3, miR122 inh -10.0 and GSIS activator 196.9*.
For CN(C)S(=O)(=O)c1ccc(C(=O)NCCOc2ccc(F)cc2)cc1 the results were NSD2 inh -1.9, Wnt bcat act 20.8, MITF act 64.8, DYRK1A inh -5.9, miR122 inh 1.8 and GSIS activator -14.5.
`CC(=O)C1=C(c2ccc(Br)cc2)C(=O)c2ccccc2C1=O` gave Wnt bcat act -25.6, MITF act -83.5, DYRK1A inh 76.0*, miR122 inh -76.2 and GSIS activator -34.6.
Screening Cc1ccnc(NC(=O)c2cccc(S(=O)(=O)N3CCCC3)c2)c1 returned NSD2 inh -2.0, Wnt bcat act 2.9, MITF act 4.0, DYRK1A inh 1.7, miR122 inh -2.6 and GSIS activator 3.6.
COc1ccc(C)cc1NCc1cc(=O)oc2cc(-c3ccccc3)c(O)cc12 was read as NSD2 inh -1.5, MITF act 34.0, DYRK1A inh -9.7, miR122 inh 3.2 and GSIS activator 107.3*.
For O=C(C[C@@H]1C[C@H]2c3cc(NC(=O)NC4CCCC4)ccc3O[C@H]2[C@H](CO)O1)NC1CCCC1 the results were miR122 inh 2.7[16.7 µM] and GSIS activator -6.0.
Screening CCCC#Cc1ccc([C@H]2[C@@H](CO)N3C(=O)CN(C(=O)Nc4cccc(F)c4)C[C@H]23)cc1 returned GSIS activator -7.0.
`Cc1cccnc1NC(=O)c1ccc(S(=O)(=O)N2CCCCC2)cc1` gave NSD2 inh 0.0, Wnt bcat act -1.0, MITF act -1.7, DYRK1A inh -0.5 and GSIS activator 41.3*.
`Cc1cc(NC(=O)c2ccc(NC(=O)c3cccs3)cc2)no1` gave NSD2 inh 11.0, Wnt bcat act -2.7, MITF act 10.5, DYRK1A inh -2.7, miR122 inh 1.8 and GSIS activator 1.7.
Screening C[C@H](CO)N1C[C@H](C)[C@H](CN(C)C(=O)Nc2ccccc2)Oc2ccc(NS(C)(=O)=O)cc2CC1=O returned miR122 inh 0.0[16.7 µM] and GSIS activator 3.4.
`COc1ccc(N2Cc3ccc(OC)c(OC)c3C2=O)cc1` gave NSD2 inh -2.8, Wnt bcat act -1.3, MITF act 86.4*, DYRK1A inh 12.4, miR122 inh 5.8 and GSIS activator -3.6.
Screening CC(C)Sc1nnc(NC(=O)c2ccc3c(c2)OCO3)s1 returned NSD2 inh -2.8, Wnt bcat act -0.1, MITF act 87.8*, DYRK1A inh -0.6 and GSIS activator 14.7.
N#Cc1ccccc1OCC(=O)NC(=O)NCc1ccccc1 was read as NSD2 inh -0.1, Wnt bcat act 0.1, MITF act -1.0, DYRK1A inh 2.8 and GSIS activator -0.6.
Screening CCOC(=O)c1ccc(N/C=C/C(=O)c2ccccc2)cc1 returned NSD2 inh 22.9, Wnt bcat act 74.5*, MITF act 65.4, DYRK1A inh -5.1 and GSIS activator 4.0.
Cc1nc(C(=O)Nc2ccccc2)sc1C(=O)Nc1ccccc1 was read as NSD2 inh 2.7, Wnt bcat act 0.7, MITF act 86.4*, miR122 inh -1.7 and GSIS activator -12.2.
`CN1C(=O)c2cc(NC(=O)Cc3ccccc3)ccc2OC[C@@H]2O[C@@H](CC(=O)NCC3CC3)CC[C@@H]21` gave miR122 inh 183.3*[16.7 µM] and GSIS activator -4.7.
Screening Cc1ccccc1-c1cnc2c(c1)C(=O)N([C@@H](C)CO)C[C@@H](C)[C@H](CN(C)C(=O)c1cccnc1)O2 returned miR122 inh -4.2[16.7 µM] and GSIS activator 27.6.
Cc1ccc(NC(=O)CN(C)C(=O)C2COc3ccccc3O2)cc1 (centres undefined) was read as NSD2 inh -1.3, Wnt bcat act -0.8, MITF act -6.5, DYRK1A inh 3.2 and GSIS activator 0.8.
Screening Cn1cnc(S(=O)(=O)N[C@@H]2C=C[C@@H](CC(=O)NCC3CCCCC3)O[C@H]2CO)c1 returned GSIS activator 17.5.
